# Results: PubChem BioAssay AID1159580 (chemical genetic matrix, 2015)
# Screen size: about 5,500 compounds; about 2,000 (36%) were called active. Inconclusive results (about 18%) are left out. The list shows a part of the results. Values without a mark were called inactive. Cut-off read from the data, not from the text of the source: active = normalized growth mostly below about 0.91 (no sharp cut-off); inconclusive = no clear call, values can overlap the other calls; inactive = mostly above about 0.92.
# Assay: chemical genetic growth profiling, strain panel (AID 1159580);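 note: tested at 20 µM; growth read once vehicle control cultures reached saturation at 30 °C; 1 = growth at the plate median or of vehicle wells; lower values mean less growth of the strain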
# Details: growth OD
smiles,measurement,setting,value
O=c1cc(-c2ccccc2)oc2c(O)c(O)ccc12,normalized growth,"S. cerevisiae deletion strains, locus YJR066W, strain TOR1, stronger effect = lower value",0.985
same,normalized growth,"S. cerevisiae deletion strains, locus YJR075W, strain HOC1, stronger effect = lower value",1.01
same,normalized growth,"S. cerevisiae deletion strains, locus YKL009W, strain mrt4, stronger effect = lower value",0.96
same,normalized growth,"S. cerevisiae deletion strains, locus YKL068W, stronger effect = lower value",0.976
same,normalized growth,"S. cerevisiae deletion strains, locus YKL085W, strain MDH1 (second series), stronger effect = lower value",0.986
same,normalized growth,"S. cerevisiae deletion strains, locus YKL085W, strain MDH1, stronger effect = lower value",0.986
same,normalized growth,"S. cerevisiae deletion strains, locus YKL160W, strain elf1, stronger effect = lower value",0.986
same,normalized growth,"S. cerevisiae deletion strains, locus YKR001C, strain vps1, stronger effect = lower value",0.89 (active)
same,normalized growth,"S. cerevisiae deletion strains, locus YKR026C, strain gcn3, stronger effect = lower value",0.993
same,normalized growth,"S. cerevisiae deletion strains, locus YKR091W, strain srl3, stronger effect = lower value",0.995
same,normalized growth,"S. cerevisiae deletion strains, locus YLL001W, strain dnm1, stronger effect = lower value",0.984
same,normalized growth,"S. cerevisiae deletion strains, locus YLL026W, stronger effect = lower value",1
same,normalized growth,"S. cerevisiae deletion strains, locus YLL041C, strain sdh2, stronger effect = lower value",0.987
same,normalized growth,"S. cerevisiae deletion strains, locus YLR027C, strain aat2, stronger effect = lower value",0.999
same,normalized growth,"S. cerevisiae deletion strains, locus YLR039C, strain RIC1, stronger effect = lower value",0.499 (active)
same,normalized growth,"S. cerevisiae deletion strains, locus YLR058C, strain SHM2, stronger effect = lower value",0.938
same,normalized growth,"S. cerevisiae deletion strains, locus YLR102C, strain apc9, stronger effect = lower value",0.99
same,normalized growth,"S. cerevisiae deletion strains, locus YLR113W, strain HOG1, stronger effect = lower value",1.01
same,normalized growth,"S. cerevisiae deletion strains, locus YLR221C, strain rsa3, stronger effect = lower value",0.994
same,normalized growth,"S. cerevisiae deletion strains, locus YLR258W, strain gsy2, stronger effect = lower value",0.987
same,normalized growth,"S. cerevisiae deletion strains, locus YLR262C, strain YPT6 (second series), stronger effect = lower value",0.661 (active)
same,normalized growth,"S. cerevisiae deletion strains, locus YLR262C, strain YPT6, stronger effect = lower value",0.593 (active)
same,normalized growth,"S. cerevisiae deletion strains, locus YLR268W, strain sec22, stronger effect = lower value",0.768 (active)
same,normalized growth,"S. cerevisiae deletion strains, locus YLR320W, strain mms22, stronger effect = lower value",1.01
same,normalized growth,"S. cerevisiae deletion strains, locus YLR330W, strain CHS5, stronger effect = lower value",0.985
same,normalized growth,"S. cerevisiae deletion strains, locus YLR342W, strain FKS1 (second series), stronger effect = lower value",0.764 (active)
same,normalized growth,"S. cerevisiae deletion strains, locus YLR342W, strain FKS1, stronger effect = lower value",0.987
same,normalized growth,"S. cerevisiae deletion strains, locus YLR357W, strain rsc2, stronger effect = lower value",0.914
same,normalized growth,"S. cerevisiae deletion strains, locus YLR370C, strain arc18, stronger effect = lower value",0.99
same,normalized growth,"S. cerevisiae deletion strains, locus YLR371W, strain rom2, stronger effect = lower value",0.848 (active)
same,normalized growth,"S. cerevisiae deletion strains, locus YLR384C, strain iki3, stronger effect = lower value",0.989
same,normalized growth,"S. cerevisiae deletion strains, locus YLR418C, strain cdc73, stronger effect = lower value",0.789 (active)
same,normalized growth,"S. cerevisiae deletion strains, locus YML016C, strain PPZ1, stronger effect = lower value",0.952
same,normalized growth,"S. cerevisiae deletion strains, locus YML032C, strain rad52, stronger effect = lower value",1.01
same,normalized growth,"S. cerevisiae deletion strains, locus YML120C, strain ndi1, stronger effect = lower value",0.973
same,normalized growth,"S. cerevisiae deletion strains, locus YML124C, strain tub3, stronger effect = lower value",0.999
same,normalized growth,"S. cerevisiae deletion strains, locus YMR058W, strain fet3, stronger effect = lower value",0.966
same,normalized growth,"S. cerevisiae deletion strains, locus YMR078C, strain ctf18, stronger effect = lower value",0.961
same,normalized growth,"S. cerevisiae deletion strains, locus YMR125W, strain sto1, stronger effect = lower value",0.984
same,normalized growth,"S. cerevisiae deletion strains, locus YMR129W, stronger effect = lower value",0.989
same,normalized growth,"S. cerevisiae deletion strains, locus YMR205C, strain PFK2, stronger effect = lower value",1
same,normalized growth,"S. cerevisiae deletion strains, locus YMR223W, strain ubp8, stronger effect = lower value",0.953
same,normalized growth,"S. cerevisiae deletion strains, locus YMR231W, strain pep5, stronger effect = lower value",0.968
same,normalized growth,"S. cerevisiae deletion strains, locus YMR307W, strain GAS1, stronger effect = lower value",0.709
same,normalized growth,"S. cerevisiae deletion strains, locus YNL067W, strain RPL9B, stronger effect = lower value",0.955
same,normalized growth,"S. cerevisiae deletion strains, locus YNL071W, strain lat1, stronger effect = lower value",0.985
same,normalized growth,"S. cerevisiae deletion strains, locus YNL153C, strain GIM3, stronger effect = lower value",0.988
same,normalized growth,"S. cerevisiae deletion strains, locus YNL183C, strain NPR1, stronger effect = lower value",1.01
same,normalized growth,"S. cerevisiae deletion strains, locus YNL209W, strain ssb2, stronger effect = lower value",0.979
same,normalized growth,"S. cerevisiae deletion strains, locus YNL233W, strain BNI4, stronger effect = lower value",0.922
same,normalized growth,"S. cerevisiae deletion strains, locus YNL248C, strain rpa49, stronger effect = lower value",0.982
same,normalized growth,"S. cerevisiae deletion strains, locus YNL250W, strain rad50, stronger effect = lower value",0.966
same,normalized growth,"S. cerevisiae deletion strains, locus YNL271C, strain bni1, stronger effect = lower value",0.972
same,normalized growth,"S. cerevisiae deletion strains, locus YNL298W, strain CLA4, stronger effect = lower value",0.972
same,normalized growth,"S. cerevisiae deletion strains, locus YNL307C, strain MCK1, stronger effect = lower value",0.982
same,normalized growth,"S. cerevisiae deletion strains, locus YNL322C, strain KRE1 (second series), stronger effect = lower value",0.993
same,normalized growth,"S. cerevisiae deletion strains, locus YNR049C, strain mso1, stronger effect = lower value",0.993
same,normalized growth,"S. cerevisiae deletion strains, locus YNR052C, strain pop2, stronger effect = lower value",0.916
same,normalized growth,"S. cerevisiae deletion strains, locus YOL006C, strain TOP1, stronger effect = lower value",0.545
same,normalized growth,"S. cerevisiae deletion strains, locus YOL012C, strain htz1",0.521
same,normalized growth,"S. cerevisiae deletion strains, locus YOL147C, strain pex11, stronger effect = lower value",0.977
same,normalized growth,"S. cerevisiae deletion strains, locus YOR001W, strain rrp6, stronger effect = lower value",0.972
same,normalized growth,"S. cerevisiae deletion strains, locus YOR061W, strain CKA2, stronger effect = lower value",0.921
same,normalized growth,"S. cerevisiae deletion strains, locus YOR069W, strain VPS5, stronger effect = lower value",0.971
same,normalized growth,"S. cerevisiae deletion strains, locus YOR070C, strain gyp1, stronger effect = lower value",0.982
same,normalized growth,"S. cerevisiae deletion strains, locus YOR080W, strain dia2, stronger effect = lower value",0.996
same,normalized growth,"S. cerevisiae deletion strains, locus YOR083W, strain WHI5, stronger effect = lower value",0.968
same,normalized growth,"S. cerevisiae deletion strains, locus YOR106W, strain vam3, stronger effect = lower value",0.853 (active)
same,normalized growth,"S. cerevisiae deletion strains, locus YOR136W, strain idh2, stronger effect = lower value",0.962
same,normalized growth,"S. cerevisiae deletion strains, locus YOR144C, strain elg1, stronger effect = lower value",0.986
same,normalized growth,"S. cerevisiae deletion strains, locus YOR184W, strain ser1, stronger effect = lower value",0.927
same,normalized growth,"S. cerevisiae deletion strains, locus YOR231W, strain MKK1, stronger effect = lower value",1.06
same,normalized growth,"S. cerevisiae deletion strains, locus YOR265W, strain rbl2, stronger effect = lower value",0.983
same,normalized growth,"S. cerevisiae deletion strains, locus YOR270C, strain vph1, stronger effect = lower value",0.936
same,normalized growth,"S. cerevisiae deletion strains, locus YOR290C, strain snf2, stronger effect = lower value",0.987
same,normalized growth,"S. cerevisiae deletion strains, locus YOR316C, strain cot1, stronger effect = lower value",0.987
same,normalized growth,"S. cerevisiae deletion strains, locus YPL051W, strain arl3, stronger effect = lower value",0.983
same,normalized growth,"S. cerevisiae deletion strains, locus YPL078C, strain atp4, stronger effect = lower value",0.989
same,normalized growth,"S. cerevisiae deletion strains, locus YPL106C, strain sse1, stronger effect = lower value",0.88
same,normalized growth,"S. cerevisiae deletion strains, locus YPL240C, strain hsp82, stronger effect = lower value",0.975
same,normalized growth,"S. cerevisiae deletion strains, locus YPL241C, strain CIN2, stronger effect = lower value",0.987
same,normalized growth,"S. cerevisiae deletion strains, locus YPL256C, strain CLN2, stronger effect = lower value",1.06
same,normalized growth,"S. cerevisiae deletion strains, locus YPR119W, strain clb2, stronger effect = lower value",0.991
same,normalized growth,"S. cerevisiae deletion strains, locus YPR141C, strain kar3, stronger effect = lower value",0.974
same,normalized growth,"S. cerevisiae deletion strains, locus YPR163C, strain tif3, stronger effect = lower value",0.987
same,normalized growth,"S. cerevisiae deletion strains, locus YPR167C, strain met16, stronger effect = lower value",0.993
same,normalized growth,"S. cerevisiae deletion strains, strain wtn01, stronger effect = lower value",0.903
same,normalized growth,"S. cerevisiae strains, strain wild type, stronger effect = lower value",0.834 (active)
